# Data taken from PubChem BioAssay (NCI).
# About 83,000 compounds went through this panel and 20% of them were active in at least one assay; those are over-represented in the sample as a whole.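 Interpretation: 100, growth as untreated; towards 0, rising growth inhibition; 0, no net growth; 0 to -100, cell death. Compounds scoring below 10 were considered active.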 A number with no mark means an inactive call. Activity calls are given as the source filed them.
# Test system: MDA-MB-468 breast
# Assay: NCI-60 one-dose screen, 48 h (100 = growth as untreated, 0 = no growth, -100 = all killed)
# Details: 10 µM unless noted
row,Compound,growth
1,Cc1cc(C(NC(=O)CCCCCNc2cccc3c2C(=O)N(C2CCC(=O)NC2=O)C3=O)c2ccc3c(c2)OC(F)(F)O3)c(O)c2ncccc12 (stereo not given),69%
2,Cc1nn(-c2ccccc2)c(N)c1N=C1NC(=O)/C(=C/c2ccc(Br)cc2)S1,86.6%
3,CCC/C=C(\C)C(C)(C#N)C(=O)OCC (stereo not given),102%
4,CCCCC1CCc2cccc3c(SCC(=O)N(C)c4ccc(Cl)cc4)cc[n+]1c23 (stereo not given),106%
5,O=C(N/N=C/c1ccccc1O)C(O)(c1ccccc1)c1ccccc1,38.2%
6,Fc1ccc(Nc2ncnc3ccc(-c4cn[nH]c4)cc23)cc1Cl,-21.9% (active)
7,CCOc1ccc(Br)cc1/C=N\N=C\c1cc(Br)ccc1OCC,128%
8,COc1cccc(C2CC(=O)Nc3cc4c(cc32)CCC4)c1OC (stereo not given),-2.82% (active)
9,Cc1ccc(CC(=O)O)c(C)c1,112%
10,Clc1nc(-c2ccccn2)nc2sc3c(c12)CCCCCC3,-84.3% (active)
11,Clc1ccc(Nc2ncnc3c2sc2ncccc23)cc1,23%
12,COc1ccc(-c2cn[nH]c2-c2cc(OC)c3c(c2)OCCO3)cc1,5.64% (active)
13,COc1ccccc1-c1ccc2nc(NC(=O)Nc3cc(C(F)(F)F)cc(C(F)(F)F)c3)sc2c1,-8.23% (active)
14,O=C(O)c1[nH]c(=O)[nH]c(=O)c1[N+](=O)[O-],109%
15,C[C@@H]1CCCCCCCCC[C@H](O)C(=O)C[C@@H](SC[C@@H](O)C(=O)O)C(=O)O1,104%
